For 24 compounds, Z-AUC and z-score results are on record in PubChem BioAssay (NCATS).

Assay [1] is described as follows: qHTS drug screen for cell cycle checkpoint inhibitors in PARPi-resistant BRCA-mutant ovarian cancer cell lines. (AID 1963452). The note with it: PEO1/OlaR viability, CellTiter-Glo luminescence, 96 h, stronger effect = lower value. In short, it runs like this: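 PEO1, PEO4 and PEO1/OlaR ovarian cancer cells, 600 per well, exposed 96 h at 37C to a dilution series. Viability read by CellTiter-Glo luminescence, normalized to DMSO and empty wells; activity summarized as Z-AUC.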
On the technique in general: Quantitative high-throughput screening tests each substance at several concentrations.

Assay [2] is described as follows: qHTS for identification of novel therapeutic agents for treatment of microphthalmiaassociated transcription factor (MiT) renal cell carcinoma (RCC) (AID 1963991). The note with it: CellTiter-Glo, 48 h, stronger effect = lower value. In short, it runs like this: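 Viability of three TFE3-fusion renal carcinoma lines measured by CellTiter-Glo after 48 h treatment with each of 1912 compounds at 11 concentrations. Responses scaled between DMSO (100%) and empty wells (0%) before curve fitting.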

The mark [3] stands for this setting: measured here: PEO1 parental Z-AUC.
Setting [4] is: TFE3-RCC UOK109 viability, measured here: UOK109 Z-AUC.
The mark [5] stands for this setting: TFE3-RCC viability, measured here: UOK124 Z-AUC.
Where [6] appears, read: TFE3-RCC viability, measured here: UOK145 Z-AUC.

Inconclusive results are not listed. Calls of active or inactive are those of the source. The call rests on the fitted dose curve.

Turning to `O=[N+]([O-])c1ccc(Nc2ccccc2-c2ccccc2)c2nonc12`, the Z-AUC was 0.186 (inactive) in assay [1], 0.785 in assay [1] (setting [3]) and 0.946 in assay [1] (measured here: PEO4 Z-AUC).

`COc1cccc(OC)c1-c1cc(C(=O)NC2(C(=O)O)C3CC4CC(C3)CC2C4)nn1-c1ccnc2cc(Cl)ccc12` (stereo unspecified): the figures for the Z-AUC in assay [1], in assay [1] (setting [3]) and in assay [1] (measured here: PEO4 Z-AUC) were 1.24 (inactive), 0.986 and 1.12, respectively. Also, the results for the z-score in assay [2] (setting [4]), in assay [2] (setting [5]) and in assay [2] (setting [6]) were 1.18, 0.441 and 0.707, respectively.

As to `CCCCc1ccc(NS(=O)(=O)c2ccc(C)c(C(=O)N3CCN(c4cccc(C)c4C)CC3)c2)cc1`, the Z-AUC in assay [1] is 1.4 (inactive); in assay [1] (setting [3]) it was 1.5; in assay [1] (measured here: PEO4 Z-AUC), 1.44.

`COc1ccc(-c2nc3ccc(C4=NNC(=O)CC4C)cc3[nH]2)cc1` (stereo unspecified): the Z-AUC in assay [1] was -0.406 (inactive); in assay [1] (setting [3]), -0.248; in assay [1] (measured here: PEO4 Z-AUC), 0.0118. Further, the z-score was found to be 0.403 in assay [2] (setting [4]), 0.3 in assay [2] (setting [5]) and 0.145 in assay [2] (setting [6]).

On to `Cc1ccc(S(=O)(=O)OCC(=O)Nc2ccc(C(=O)O)c(O)c2)cc1`, for which the Z-AUC was 1.67 (inactive) in assay [1], 1.37 in assay [1] (setting [3]) and 1.35 in assay [1] (measured here: PEO4 Z-AUC). Also, the values for the z-score in assay [2] (setting [4]), in assay [2] (setting [5]) and in assay [2] (setting [6]) were -0.0907, 0.585 and -0.321, respectively.

With `CC1=C[C@@H]2[C@@H]([C@@H](O)C[C@@]3(C)[C@H]2C[C@@H](C)[C@]3(O)C(=O)CO)[C@@]2(C)Cc3cnn(-c4ccccc4)c3C=C12`, the results for the Z-AUC in assay [1], in assay [1] (setting [3]) and in assay [1] (measured here: PEO4 Z-AUC) were -1.56 (inactive), -0.109 and -1.25, respectively.

For `CNc1nc(Nc2ccc(C(=O)N3CCOCC3)cc2OC)ncc1Cl`, the Z-AUC in assay [1] was -0.915 (inactive); in assay [1] (setting [3]), -0.00443; in assay [1] (measured here: PEO4 Z-AUC) it was 0.143. Further, the z-score is 0.622 in assay [2] (setting [4]), -0.0223 in assay [2] (setting [5]) and 0.626 in assay [2] (setting [6]).

For the compound `CCCCCCCCCCCCCC(=O)N[C@H](CO)[C@H](O)c1ccc([N+](=O)[O-])cc1`, the Z-AUC in assay [1] is 1.33 (inactive); in assay [1] (setting [3]) it was 1.09; in assay [1] (measured here: PEO4 Z-AUC), 1.02.

Consider `CC(C)C[C@@H](C(=O)N[C@H](C(=O)OC1CCCC1)c1ccccc1)[C@H](O)C(=O)NO`, for which the Z-AUC in assay [1] is -0.457 (inactive); in assay [1] (setting [3]) it was -0.511; in assay [1] (measured here: PEO4 Z-AUC) it was -0.774.

As for `O=C(c1ccc(C(=O)N2CCC(N3CCCC3)CC2)c(Nc2ccccc2)c1)N1CCC(N2CCCC2)CC1`, the Z-AUC in assay [1] was 0.276 (inactive); in assay [1] (setting [3]), 0.308; in assay [1] (measured here: PEO4 Z-AUC), 0.42. The z-score in assay [2] (setting [4]) turned out to be 0.9; in assay [2] (setting [5]), 1.07; in assay [2] (setting [6]), 0.591.

As for `Cc1ccc(NC(=O)c2ccc(CN3CCN(C)CC3)cc2)cc1Nc1nc(-c2cccnc2)cs1`, the results for the Z-AUC in assay [1], in assay [1] (setting [3]) and in assay [1] (measured here: PEO4 Z-AUC) were -0.78 (inactive), -0.735 and -0.741, respectively.

Regarding `Cc1ccccc1C(C(=O)NC1CCCCC1)N(C(=O)CNc1ccc(C#N)cc1)c1cccc(F)c1` (stereo unspecified), the Z-AUC in assay [1] was 0.169 (inactive); in assay [1] (setting [3]), 0.0819; in assay [1] (measured here: PEO4 Z-AUC) it was 0.0144. The z-score in assay [2] (setting [4]) was determined as 0.515; in assay [2] (setting [5]), 0.305; in assay [2] (setting [6]), 0.632.

For `OC(c1cc(C(F)(F)F)nc2c(C(F)(F)F)cccc12)C1CCCCN1` (stereo unspecified), the Z-AUC in assay [1] was 0.945 (inactive); in assay [1] (setting [3]), 0.285; in assay [1] (measured here: PEO4 Z-AUC) it was 0.429.

In the case of `CC[C@H](C)n1cc(C)c2c(C(=O)NCc3c(C)cc(C)[nH]c3=O)cc(-c3ccc(N4CCNCC4)nc3)cc21`, the results for the Z-AUC in assay [1], in assay [1] (setting [3]) and in assay [1] (measured here: PEO4 Z-AUC) were 1.9 (inactive), 1.58 and 1.72, respectively.

As to `CCOC(=O)N1c2ccc(C(F)(F)F)cc2[C@@H](N(Cc2cc(C(F)(F)F)cc(C(F)(F)F)c2)C(=O)OC)C[C@H]1CC`, the Z-AUC in assay [1] is -1 (inactive); in assay [1] (setting [3]) it was 0.195; in assay [1] (measured here: PEO4 Z-AUC), -0.682. Moreover, the z-score was 0.825 in assay [2] (setting [4]), 0.72 in assay [2] (setting [5]) and 0.57 in assay [2] (setting [6]).

`CN1C(=O)C(Cc2c[nH]c3ccccc23)NC1=S` (stereo unspecified): the Z-AUC in assay [1] was -0.877 (inactive); in assay [1] (setting [3]) it was -0.326; in assay [1] (measured here: PEO4 Z-AUC) it was -0.823. The z-score in assay [2] (setting [4]) was determined as 0.322; in assay [2] (setting [5]), 0.546; in assay [2] (setting [6]), 0.284.

With `NC[C@H]1O[C@H](O[C@@H]2[C@@H](O)[C@@H](O[C@H]3O[C@H](CO)[C@@H](O)[C@H](N)[C@@H]3O)[C@H](N)C[C@@H]2N)[C@H](O)[C@@H](O)[C@H]1O`, the values for the Z-AUC in assay [1], in assay [1] (setting [3]) and in assay [1] (measured here: PEO4 Z-AUC) were 1.2 (inactive), 0.776 and 0.763, respectively. Besides, the z-score stood at 1.51 in assay [2] (setting [4]), 0.542 in assay [2] (setting [5]) and 0.0704 in assay [2] (setting [6]).

As for `Cc1cn([C@@H]2C[C@@H](O)[C@H](CO)O2)c(=O)[nH]c1=O`, the Z-AUC in assay [1] is 0.721 (inactive); in assay [1] (setting [3]), 0.778; in assay [1] (measured here: PEO4 Z-AUC), 0.771. In addition, the results for the z-score in assay [2] (setting [4]), in assay [2] (setting [5]) and in assay [2] (setting [6]) were 0.973, 1.9 and 0.117, respectively.

As to `C[C@@H](O[C@H]1OCCN(Cc2n[nH]c(=O)[nH]2)[C@@H]1c1ccc(F)cc1)c1cc(C(F)(F)F)cc(C(F)(F)F)c1`, the values for the Z-AUC in assay [1], in assay [1] (setting [3]) and in assay [1] (measured here: PEO4 Z-AUC) were -0.0654 (inactive), -0.373 and -0.245, respectively.

Consider `NCC1CCC(C(=O)O)CC1` (stereo unspecified), for which the Z-AUC in assay [1] is -0.425 (inactive); in assay [1] (setting [3]) it was -0.68; in assay [1] (measured here: PEO4 Z-AUC), -0.142. In addition, the z-score was 0.68 in assay [2] (setting [4]), 0.972 in assay [2] (setting [5]) and 0.669 in assay [2] (setting [6]).

For `Cc1nc(C(=O)NCC(=O)O)c(O)c2ccc(Oc3ccccc3)cc12`, the Z-AUC was 1.39 (inactive) in assay [1], 0.88 in assay [1] (setting [3]) and 0.853 in assay [1] (measured here: PEO4 Z-AUC).

On to `CCN(CCO)CCCOc1ccc2c(Nc3cc(CC(=O)Nc4cccc(F)c4)[nH]n3)ncnc2c1`, for which the Z-AUC in assay [1] was -0.614 (inactive); in assay [1] (setting [3]), -0.629; in assay [1] (measured here: PEO4 Z-AUC), -1.66. Further, the results for the z-score in assay [2] (setting [4]), in assay [2] (setting [5]) and in assay [2] (setting [6]) were 0.018, 0.316 and 0.045, respectively.

With `CCC[C@H](N[C@@H](C)C(=O)N1[C@@H]2CCCC[C@H]2C[C@H]1C(=O)O)C(=O)OCC`, the Z-AUC in assay [1] was -0.443 (inactive); in assay [1] (setting [3]), -0.451; in assay [1] (measured here: PEO4 Z-AUC), -0.177. The values for the z-score in assay [2] (setting [4]), in assay [2] (setting [5]) and in assay [2] (setting [6]) were 0.586, 0.337 and 0.752, respectively.

On to `CCc1cc(-c2n[nH]c(C)c2-c2ccc3c(c2)OCCO3)c(O)cc1O`, for which the results for the Z-AUC in assay [1], in assay [1] (setting [3]) and in assay [1] (measured here: PEO4 Z-AUC) were 0.644 (inactive), 0.497 and 0.316, respectively.
